Key:
Assay in all cases: DAPPL (digital affinity profiling via proximity ligation, sequencing); 10 mM Tris-HCl pH 7.5, 50 mM NaCl, 1 mM DTT, 4% glycerol, room temperature, 30 min; GST-TFs on glutathione beads, 16-mer random dsDNA library, 0.1% formaldehyde crosslink after washing; high values mean tight binding
FEV = biological target: T1, FEV (Homo sapiens, UniProt Q99581 1-238); conditions: protein: recombinant; tags: N-terminal GST; dsDNA, one strand shown
T1 sequence: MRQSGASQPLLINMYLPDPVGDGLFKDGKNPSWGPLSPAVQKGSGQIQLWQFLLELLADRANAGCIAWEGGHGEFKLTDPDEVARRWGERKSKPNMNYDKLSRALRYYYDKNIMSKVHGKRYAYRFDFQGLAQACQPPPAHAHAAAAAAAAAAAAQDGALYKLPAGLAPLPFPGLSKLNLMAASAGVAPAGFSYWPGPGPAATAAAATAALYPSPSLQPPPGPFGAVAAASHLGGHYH
Procedure, shortened: (§1)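 A tag-only sample was pooled with DNA-barcoded human transcription factors that had been expressed in yeast as GST fusions and captured on glutathione beads. The pools were incubated for 30 min at room temperature with 200 nmole of a random double-stranded 16-mer DNA library in Tris/NaCl/DTT/glycerol buffer, then washed, crosslinked with 0.1% formaldehyde, proximity-ligated (BsaI/T4 ligase, 1 h, 37 °C), PCR-amplified and sequenced on an Illumina NextSeq500. Binding signal is each hexamer's read frequency for a factor divided by its frequency for the tag-only sample.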

ETV5 = ETV5 (Homo sapiens, UniProt P41161 1-510); conditions: protein: recombinant; tags: N-terminal GST; dsDNA, one strand shown
ETV5, sequence (P41161 whole entry): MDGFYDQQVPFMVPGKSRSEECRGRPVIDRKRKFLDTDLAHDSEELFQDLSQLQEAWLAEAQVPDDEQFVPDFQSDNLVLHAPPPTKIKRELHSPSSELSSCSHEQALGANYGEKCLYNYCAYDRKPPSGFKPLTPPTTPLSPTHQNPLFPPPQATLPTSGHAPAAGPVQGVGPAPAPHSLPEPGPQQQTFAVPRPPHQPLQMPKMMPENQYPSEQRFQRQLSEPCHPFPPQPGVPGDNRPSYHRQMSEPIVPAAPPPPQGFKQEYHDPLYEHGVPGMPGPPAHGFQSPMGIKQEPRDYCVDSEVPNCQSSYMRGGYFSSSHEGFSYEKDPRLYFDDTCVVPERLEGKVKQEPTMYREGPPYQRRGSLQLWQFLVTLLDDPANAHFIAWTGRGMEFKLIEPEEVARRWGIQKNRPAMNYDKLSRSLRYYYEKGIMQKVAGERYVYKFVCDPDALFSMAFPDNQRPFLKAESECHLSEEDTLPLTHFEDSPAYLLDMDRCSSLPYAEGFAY
Procedure, shortened: as §1

HSF1 = HSF1 (Homo sapiens, UniProt Q00613 1-529); conditions: protein: recombinant; tags: N-terminal GST; chain copies: 3; dsDNA, one strand shown
HSF1, sequence (Q00613 whole entry): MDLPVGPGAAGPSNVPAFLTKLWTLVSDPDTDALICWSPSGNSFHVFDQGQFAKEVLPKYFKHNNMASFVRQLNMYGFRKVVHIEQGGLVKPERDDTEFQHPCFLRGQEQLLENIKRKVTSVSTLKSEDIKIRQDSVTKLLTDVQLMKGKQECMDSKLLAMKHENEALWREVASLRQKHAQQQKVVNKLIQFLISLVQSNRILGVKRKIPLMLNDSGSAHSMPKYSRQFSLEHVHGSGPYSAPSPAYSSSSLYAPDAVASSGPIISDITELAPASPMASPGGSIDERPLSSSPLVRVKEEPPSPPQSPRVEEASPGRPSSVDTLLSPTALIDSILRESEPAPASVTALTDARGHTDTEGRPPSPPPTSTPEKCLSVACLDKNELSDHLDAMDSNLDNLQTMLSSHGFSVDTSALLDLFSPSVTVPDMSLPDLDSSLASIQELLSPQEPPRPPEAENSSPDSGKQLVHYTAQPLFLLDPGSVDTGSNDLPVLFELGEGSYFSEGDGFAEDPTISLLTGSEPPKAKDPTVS
Procedure, shortened: as §1

SPIC = biological target: T2, SPIC (Homo sapiens, UniProt Q8N5J4 1-248); conditions: protein: recombinant; tags: N-terminal GST; dsDNA, one strand shown
T2 sequence: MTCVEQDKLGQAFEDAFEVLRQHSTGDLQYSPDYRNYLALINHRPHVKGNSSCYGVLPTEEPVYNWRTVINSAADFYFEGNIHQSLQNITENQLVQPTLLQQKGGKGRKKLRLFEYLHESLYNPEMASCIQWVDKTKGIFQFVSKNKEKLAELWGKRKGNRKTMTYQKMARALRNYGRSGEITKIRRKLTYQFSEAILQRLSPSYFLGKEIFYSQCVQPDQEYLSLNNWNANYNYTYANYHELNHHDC
Procedure, shortened: as §1

ELF4 = ELF4 (Homo sapiens, UniProt Q99607 1-663); conditions: protein: recombinant; tags: N-terminal GST; dsDNA, one strand shown
ELF4, sequence (Q99607 whole entry): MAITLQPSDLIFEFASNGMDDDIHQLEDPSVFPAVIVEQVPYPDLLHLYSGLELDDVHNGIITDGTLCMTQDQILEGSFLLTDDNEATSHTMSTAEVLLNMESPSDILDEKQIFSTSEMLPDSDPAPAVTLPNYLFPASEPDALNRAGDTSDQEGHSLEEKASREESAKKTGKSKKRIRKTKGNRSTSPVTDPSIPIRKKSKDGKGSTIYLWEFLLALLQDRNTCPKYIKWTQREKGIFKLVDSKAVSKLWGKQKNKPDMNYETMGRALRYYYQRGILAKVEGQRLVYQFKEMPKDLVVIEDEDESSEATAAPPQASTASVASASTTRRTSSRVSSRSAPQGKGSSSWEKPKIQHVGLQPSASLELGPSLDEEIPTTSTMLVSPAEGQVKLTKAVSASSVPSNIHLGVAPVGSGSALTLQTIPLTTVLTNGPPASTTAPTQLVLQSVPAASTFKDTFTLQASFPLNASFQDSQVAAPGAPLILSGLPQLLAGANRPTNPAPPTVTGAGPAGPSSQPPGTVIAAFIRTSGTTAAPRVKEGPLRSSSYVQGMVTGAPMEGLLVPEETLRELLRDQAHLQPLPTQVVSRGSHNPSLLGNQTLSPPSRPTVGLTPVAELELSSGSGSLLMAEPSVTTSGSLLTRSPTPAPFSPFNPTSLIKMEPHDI
Procedure, shortened: as §1

ELK4 = biological target: T3, ELK4 (Homo sapiens, UniProt P28324-2 1-405); conditions: protein: recombinant; tags: N-terminal GST; dsDNA, one strand shown
T3 sequence: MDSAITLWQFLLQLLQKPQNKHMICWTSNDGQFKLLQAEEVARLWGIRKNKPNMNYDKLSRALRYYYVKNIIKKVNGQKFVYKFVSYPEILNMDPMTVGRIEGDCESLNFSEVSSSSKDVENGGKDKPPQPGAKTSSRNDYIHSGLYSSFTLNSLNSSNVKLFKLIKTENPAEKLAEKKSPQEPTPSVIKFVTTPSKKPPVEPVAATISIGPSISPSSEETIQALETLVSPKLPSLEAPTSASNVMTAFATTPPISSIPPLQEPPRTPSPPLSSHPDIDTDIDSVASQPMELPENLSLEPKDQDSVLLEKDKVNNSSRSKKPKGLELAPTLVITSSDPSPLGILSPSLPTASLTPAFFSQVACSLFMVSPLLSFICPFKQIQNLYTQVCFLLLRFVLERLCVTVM
Procedure, shortened: as §1

ETV2 = biological target: T4, ETV2 (Homo sapiens, UniProt O00321 1-342); conditions: protein: recombinant; tags: N-terminal GST; dsDNA, one strand shown
T4 sequence: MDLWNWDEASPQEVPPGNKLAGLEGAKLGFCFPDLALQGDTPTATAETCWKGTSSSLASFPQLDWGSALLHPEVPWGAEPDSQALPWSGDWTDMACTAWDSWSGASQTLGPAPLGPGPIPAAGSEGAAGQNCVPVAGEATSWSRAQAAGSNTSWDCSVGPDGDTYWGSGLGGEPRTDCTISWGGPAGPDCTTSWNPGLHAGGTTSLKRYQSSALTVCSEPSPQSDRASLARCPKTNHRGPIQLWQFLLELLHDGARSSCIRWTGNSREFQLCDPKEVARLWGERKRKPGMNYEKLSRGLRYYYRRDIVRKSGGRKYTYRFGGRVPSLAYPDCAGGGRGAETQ
Procedure, shortened: as §1

ELF3 = biological target: T5, ELF3 (Homo sapiens, UniProt P78545 1-371); conditions: protein: recombinant; tags: N-terminal GST; dsDNA, one strand shown
T5 sequence: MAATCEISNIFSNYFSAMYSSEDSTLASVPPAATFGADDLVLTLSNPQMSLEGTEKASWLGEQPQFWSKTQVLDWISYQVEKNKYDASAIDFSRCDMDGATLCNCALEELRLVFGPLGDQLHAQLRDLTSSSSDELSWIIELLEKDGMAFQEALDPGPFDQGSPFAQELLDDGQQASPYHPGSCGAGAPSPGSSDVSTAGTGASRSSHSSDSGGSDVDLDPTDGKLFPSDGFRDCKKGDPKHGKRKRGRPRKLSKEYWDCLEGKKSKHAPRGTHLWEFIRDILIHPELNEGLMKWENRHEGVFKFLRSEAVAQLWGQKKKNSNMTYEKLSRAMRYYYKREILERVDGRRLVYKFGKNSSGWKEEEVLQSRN
Procedure, shortened: as §1

CRX = CRX (Homo sapiens, UniProt O43186 1-299); conditions: protein: recombinant; tags: N-terminal GST; dsDNA, one strand shown
CRX, sequence (O43186 whole entry): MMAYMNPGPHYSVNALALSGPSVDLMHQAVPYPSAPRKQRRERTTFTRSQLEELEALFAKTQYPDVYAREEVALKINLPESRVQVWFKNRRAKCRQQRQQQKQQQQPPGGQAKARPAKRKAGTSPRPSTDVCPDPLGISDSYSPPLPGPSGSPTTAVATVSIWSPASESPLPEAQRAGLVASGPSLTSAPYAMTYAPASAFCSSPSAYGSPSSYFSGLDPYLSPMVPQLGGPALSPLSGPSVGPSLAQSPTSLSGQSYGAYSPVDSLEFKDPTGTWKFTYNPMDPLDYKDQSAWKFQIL
Procedure, shortened: as §1

ETV1 = ETV1 (Homo sapiens, UniProt P50549 1-477); conditions: protein: recombinant; tags: N-terminal GST; dsDNA, one strand shown
ETV1, sequence (P50549 whole entry): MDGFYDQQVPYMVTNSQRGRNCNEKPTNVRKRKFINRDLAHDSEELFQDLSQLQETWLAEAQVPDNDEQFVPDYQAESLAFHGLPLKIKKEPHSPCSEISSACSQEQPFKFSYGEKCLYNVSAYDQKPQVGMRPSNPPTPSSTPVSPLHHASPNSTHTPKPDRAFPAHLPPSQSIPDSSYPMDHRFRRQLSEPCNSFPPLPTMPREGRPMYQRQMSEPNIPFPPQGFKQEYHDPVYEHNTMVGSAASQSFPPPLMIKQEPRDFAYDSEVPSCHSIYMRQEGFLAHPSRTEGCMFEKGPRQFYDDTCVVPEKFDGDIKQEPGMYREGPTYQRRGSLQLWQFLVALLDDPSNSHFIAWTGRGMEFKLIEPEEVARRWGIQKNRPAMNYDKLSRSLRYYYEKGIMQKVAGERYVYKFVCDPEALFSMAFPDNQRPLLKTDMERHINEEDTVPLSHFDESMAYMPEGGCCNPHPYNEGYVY
Procedure, shortened: as §1

ERF = biological target: T6, ERF (Homo sapiens, UniProt P50548 1-548); conditions: protein: recombinant; tags: N-terminal GST; dsDNA, one strand shown
T6 sequence: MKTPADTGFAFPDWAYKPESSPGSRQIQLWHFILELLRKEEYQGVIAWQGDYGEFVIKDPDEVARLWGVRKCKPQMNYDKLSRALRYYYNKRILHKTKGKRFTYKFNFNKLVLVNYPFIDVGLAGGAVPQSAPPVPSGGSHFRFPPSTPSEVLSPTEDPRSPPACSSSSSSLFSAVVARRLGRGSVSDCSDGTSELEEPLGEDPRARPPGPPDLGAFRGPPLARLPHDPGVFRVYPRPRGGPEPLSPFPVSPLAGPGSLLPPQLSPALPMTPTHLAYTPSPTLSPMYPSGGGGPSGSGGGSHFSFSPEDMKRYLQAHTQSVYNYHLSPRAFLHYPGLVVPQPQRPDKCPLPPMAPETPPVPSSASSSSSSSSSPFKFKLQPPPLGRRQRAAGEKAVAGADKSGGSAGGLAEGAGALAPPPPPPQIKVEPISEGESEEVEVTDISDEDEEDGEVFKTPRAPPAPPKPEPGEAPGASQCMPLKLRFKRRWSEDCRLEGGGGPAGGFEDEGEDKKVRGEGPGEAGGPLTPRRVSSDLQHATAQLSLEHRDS
Procedure, shortened: as §1

ETV3L = biological target: T7, ETV3L (Homo sapiens, UniProt Q6ZN32 1-361); conditions: protein: recombinant; tags: N-terminal GST; dsDNA, one strand shown
T7 sequence: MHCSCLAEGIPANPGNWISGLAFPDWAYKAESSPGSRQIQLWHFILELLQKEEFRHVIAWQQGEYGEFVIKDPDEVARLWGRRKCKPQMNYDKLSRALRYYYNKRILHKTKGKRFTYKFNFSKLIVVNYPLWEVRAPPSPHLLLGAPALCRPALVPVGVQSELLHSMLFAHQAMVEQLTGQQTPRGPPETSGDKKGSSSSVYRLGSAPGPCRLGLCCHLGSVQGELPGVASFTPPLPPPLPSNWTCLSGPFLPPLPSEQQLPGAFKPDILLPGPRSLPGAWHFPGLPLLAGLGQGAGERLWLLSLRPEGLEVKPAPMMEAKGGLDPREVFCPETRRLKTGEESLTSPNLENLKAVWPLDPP
Procedure, shortened: as §1

ETS2 = biological target: T8, ETS2 (Homo sapiens, UniProt P15036 1-469); conditions: protein: recombinant; tags: N-terminal GST; dsDNA, one strand shown
T8 sequence: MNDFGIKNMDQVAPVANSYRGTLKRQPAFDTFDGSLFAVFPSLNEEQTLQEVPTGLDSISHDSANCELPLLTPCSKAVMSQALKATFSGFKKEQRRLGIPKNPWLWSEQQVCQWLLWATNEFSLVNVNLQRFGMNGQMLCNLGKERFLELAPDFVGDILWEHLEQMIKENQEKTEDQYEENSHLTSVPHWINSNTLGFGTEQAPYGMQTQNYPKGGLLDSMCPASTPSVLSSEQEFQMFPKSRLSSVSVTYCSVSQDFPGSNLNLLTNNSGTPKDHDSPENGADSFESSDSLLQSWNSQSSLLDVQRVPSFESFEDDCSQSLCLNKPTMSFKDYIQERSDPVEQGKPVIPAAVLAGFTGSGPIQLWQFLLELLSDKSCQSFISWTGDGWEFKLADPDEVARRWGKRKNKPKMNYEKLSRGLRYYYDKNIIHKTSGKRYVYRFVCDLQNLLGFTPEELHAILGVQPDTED
Procedure, shortened: as §1

SPDEF = biological target: T9, SPDEF (Homo sapiens, UniProt O95238 1-335); conditions: protein: recombinant; tags: N-terminal GST; dsDNA, one strand shown
T9 sequence: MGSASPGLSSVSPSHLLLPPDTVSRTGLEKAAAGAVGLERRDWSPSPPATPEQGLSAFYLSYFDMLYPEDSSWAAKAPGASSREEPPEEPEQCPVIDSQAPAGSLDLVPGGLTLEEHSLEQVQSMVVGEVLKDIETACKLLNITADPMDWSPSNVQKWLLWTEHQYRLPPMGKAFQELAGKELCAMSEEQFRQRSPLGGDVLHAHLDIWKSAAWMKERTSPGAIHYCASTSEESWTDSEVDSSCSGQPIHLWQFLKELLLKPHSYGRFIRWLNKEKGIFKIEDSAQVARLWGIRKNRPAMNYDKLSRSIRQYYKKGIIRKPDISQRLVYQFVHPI
Procedure, shortened: as §1

ETV7 = biological target: T10, ETV7 (Homo sapiens, UniProt Q9Y603 1-341); conditions: protein: recombinant; tags: N-terminal GST; dsDNA, one strand shown
T10 sequence: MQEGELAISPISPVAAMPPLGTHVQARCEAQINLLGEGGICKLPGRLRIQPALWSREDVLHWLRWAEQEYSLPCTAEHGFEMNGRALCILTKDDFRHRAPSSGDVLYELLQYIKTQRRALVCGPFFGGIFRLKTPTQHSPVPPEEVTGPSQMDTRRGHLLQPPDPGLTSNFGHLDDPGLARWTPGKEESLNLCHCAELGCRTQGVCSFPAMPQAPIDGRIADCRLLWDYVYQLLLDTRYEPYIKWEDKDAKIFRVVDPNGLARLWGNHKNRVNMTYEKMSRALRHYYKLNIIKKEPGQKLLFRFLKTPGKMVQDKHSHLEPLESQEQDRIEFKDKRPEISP
Procedure, shortened: as §1

ELF5 = biological target: T11, ELF5 (Homo sapiens, UniProt Q9UKW6-2 1-255); conditions: protein: recombinant; tags: N-terminal GST; dsDNA, one strand shown
T11 sequence: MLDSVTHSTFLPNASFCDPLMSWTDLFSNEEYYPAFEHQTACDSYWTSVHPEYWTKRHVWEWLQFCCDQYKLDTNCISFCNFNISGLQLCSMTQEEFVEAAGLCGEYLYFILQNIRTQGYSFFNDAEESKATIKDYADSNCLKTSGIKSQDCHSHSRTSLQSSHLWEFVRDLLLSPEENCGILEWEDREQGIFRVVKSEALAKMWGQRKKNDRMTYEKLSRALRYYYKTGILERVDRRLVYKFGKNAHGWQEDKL
Procedure, shortened: as §1

ETV3 = biological target: T12, ETV3 (Homo sapiens, UniProt P41162-2 1-143); conditions: protein: recombinant; tags: N-terminal GST; dsDNA, one strand shown
T12 sequence: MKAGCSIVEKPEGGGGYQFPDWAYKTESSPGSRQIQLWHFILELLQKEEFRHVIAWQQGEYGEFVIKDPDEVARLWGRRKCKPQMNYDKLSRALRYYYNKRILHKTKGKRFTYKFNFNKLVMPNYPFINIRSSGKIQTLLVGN
Procedure, shortened: as §1

ETV6 = ETV6 (Homo sapiens, UniProt P41212 1-452); conditions: protein: recombinant; tags: N-terminal GST; dsDNA, one strand shown
ETV6, sequence (P41212 whole entry): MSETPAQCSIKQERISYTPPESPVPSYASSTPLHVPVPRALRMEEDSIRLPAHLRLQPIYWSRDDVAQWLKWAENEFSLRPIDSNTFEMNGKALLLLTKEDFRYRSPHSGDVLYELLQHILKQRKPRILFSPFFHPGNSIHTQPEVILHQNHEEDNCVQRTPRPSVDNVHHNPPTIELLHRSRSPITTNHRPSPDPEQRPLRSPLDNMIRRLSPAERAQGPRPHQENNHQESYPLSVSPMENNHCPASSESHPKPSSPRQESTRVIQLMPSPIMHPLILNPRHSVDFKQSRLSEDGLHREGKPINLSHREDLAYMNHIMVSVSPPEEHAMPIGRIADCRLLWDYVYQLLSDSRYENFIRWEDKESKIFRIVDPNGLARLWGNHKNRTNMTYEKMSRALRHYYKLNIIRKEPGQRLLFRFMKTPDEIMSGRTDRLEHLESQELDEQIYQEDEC
Procedure, shortened: as §1

In the case of TAATGG, the binding signal (FEV) was 1.25 fold enrichment (6-mer frequency, TF over GST control), the binding signal (ETV5) was 1.35 fold enrichment (6-mer frequency, TF over GST control) and the binding signal (HSF1) was 1.46 fold enrichment (6-mer frequency, TF over GST control). The binding signal (SPIC) was 1.34 fold enrichment (6-mer frequency, TF over GST control), the binding signal (ELF4) was 1.3 fold enrichment (6-mer frequency, TF over GST control) and the binding signal (ELK4) was 1.3 fold enrichment (6-mer frequency, TF over GST control). For the same sequence, the binding signal (ETV2) was 1.09 fold enrichment (6-mer frequency, TF over GST control), the binding signal (ELF3) was 1.31 fold enrichment (6-mer frequency, TF over GST control) and the binding signal (CRX) was 1.64 fold enrichment (6-mer frequency, TF over GST control). The binding signal (ETV1) was 1.45 fold enrichment (6-mer frequency, TF over GST control), the binding signal (ERF) was 1.17 fold enrichment (6-mer frequency, TF over GST control) and the binding signal (ETV3L) was 1.23 fold enrichment (6-mer frequency, TF over GST control). For the same sequence, the binding signal (ETS2) was 1.28 fold enrichment (6-mer frequency, TF over GST control), the binding signal (SPDEF) was 1.22 fold enrichment (6-mer frequency, TF over GST control) and the binding signal (ETV7) was 1.2 fold enrichment (6-mer frequency, TF over GST control). The binding signal (ELF5) was 1.32 fold enrichment (6-mer frequency, TF over GST control), the binding signal (ETV3) was 1.28 fold enrichment (6-mer frequency, TF over GST control) and the binding signal (ETV6) was 1.31 fold enrichment (6-mer frequency, TF over GST control).

Source: PMC7862700, “An all-to-all approach to the identification of sequence-specific readers for epigenetic DNA modifications on cytosine”
